Screening data from PubChem BioAssay.
A selection: hits, their analogues and other compounds. The true share with any hit is near 3.3%.
NCF1 inh: p47phox/p22phox peptide binding inhibitors, primary screen, biochemical, uHTS, NADPH oxidase regulatory subunit. Neutrophil cytosol factor 1 (Homo sapiens), P14598. fluorescence polarization, 2 h. inhibition, % at 24.7 µM. hit rate 0.53% among 220,000;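 note: 0% = p47phox with labelled peptide and 100% = labelled peptide alone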
Mcl1 Noxa PPI: Mcl-1/Noxa binding inhibitors, primary screen, biochemical, TR-FRET, 1536-well | AID 1022, 2008 | Induced myeloid leukemia cell differentiation protein Mcl-1 (Homo sapiens), Q07820 | inhibition, % at 21.7 µM | TR-FRET Mcl-1/Noxa peptide binding, 2 h | hit rate 1.5% among 220,000;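 active = compounds that cut the protein-peptide binding signal by more than 50% relative to plate controls in a single-dose test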;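 note: His-tagged Mcl-1 with rhodamine Noxa BH3 peptide and terbium anti-His antibody; 0% = Mcl-1 plus Noxa peptide wells and 100% = peptide-only wells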
Bim-Mcl-1: inhibitors of Bim peptide binding to Mcl-1, primary screen, biochemical, bead-based flow cytometry, multiplex. Induced myeloid leukemia cell differentiation protein Mcl-1 (Homo sapiens), Q07820. Bim peptide-Mcl-1 binding. inhibition, % at 10 µM. hit rate 0.1% among 190,000. AID 1009, 2008; in the data active = inhibition above about 40%;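 note: 0% = no compound tracer wells and 100% = peptide blocker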
Mcl1-Bid inh: Mcl-1/Bid binding inhibitors, primary screen, biochemical, TR-FRET, 1536-well. Induced myeloid leukemia cell differentiation protein Mcl-1 (Homo sapiens), Q07820. TR-FRET Mcl-1/Bid-Dy647 peptide binding. hit rate 0.97% among 220,000. inhibition, % at 21.7 µM;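 active = compounds that cut the binding signal by more than half at the single screening dose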;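 note: His-tagged Mcl-1 with europium anti-His antibody binding Bid BH3 peptide; 0% = Mcl-1 plus peptide wells and 100% = peptide-only wells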
14-3-3 Bad PPI: inhibitors of 14-3-3 zeta/Bad binding, primary screen, biochemical, TR-FRET, bovine 14-3-3 zeta | 14-3-3 protein zeta/delta (Bos taurus), P63103 | TR-FRET 14-3-3zeta/Dy647-pBad peptide displacement, 1 h | inhibition, % at 21.7 µM | hit rate 0.71% among 220,000;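 active = inhibition above about 70%, limit read from the data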;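 note: 0% = full 14-3-3 plus peptide FRET controls and 100% = background without 14-3-3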
Target sequence (P63103 whole entry, looked up): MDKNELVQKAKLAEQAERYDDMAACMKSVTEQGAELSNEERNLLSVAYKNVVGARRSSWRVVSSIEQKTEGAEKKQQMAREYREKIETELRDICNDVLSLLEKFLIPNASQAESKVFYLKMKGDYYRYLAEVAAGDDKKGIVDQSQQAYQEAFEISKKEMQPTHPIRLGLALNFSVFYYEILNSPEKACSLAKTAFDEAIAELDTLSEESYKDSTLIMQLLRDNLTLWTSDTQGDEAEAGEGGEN
eIF4E 4G PPI: eIF4E–eIF4G protein interaction inhibitors, primary screen, biochemical, uHTS, TR-FRET, eIF4GI fragment; inhibition, % at 21.7 µM; Eukaryotic translation initiation factor 4E (Mus musculus) + Eukaryotic translation …; hit rate 0.37% among 220,000; TR-FRET eIF4E-eIF4GI(517-606) binding, 2 h; AID 782, 2007;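 note: 0% = full FRET control wells and 100% = background wells lacking eIF4GI fragment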
* = called active by the depositor; [ ] = another dose, or the depositor's remark.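 Rule for the calls, unless noted: active = inhibition above about 30% (limit read from the data); inactive = the rest.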

`Cc1ccc(-c2cc(-c3ccc(F)cc3)c(C#N)c(N)n2)o1` gave NCF1 inh -18.9, Mcl1 Noxa PPI 46.1, Bim-Mcl-1 -3.0, Mcl1-Bid inh 0.5, 14-3-3 Bad PPI -0.8 and eIF4E 4G PPI 1.5.
`COCCN1CCn2c(nc3cc(NC(=O)Cn4nc(C)c5ccccc5c4=O)ccc32)C1` gave NCF1 inh 7.4, Mcl1 Noxa PPI 66.4*, Mcl1-Bid inh -12.0, 14-3-3 Bad PPI 26.1 and eIF4E 4G PPI -7.4.
Screening COc1ccccc1CNC(=O)C1CC(c2ccccc2C(F)(F)F)=NO1 (centres undefined) returned NCF1 inh -3.2, Mcl1 Noxa PPI 7.8, Mcl1-Bid inh -23.1, 14-3-3 Bad PPI -2.2 and eIF4E 4G PPI -0.6.
`CS(=O)(=O)N(CC(=O)NCCC1=CCCCC1)C1CCCCC1` gave NCF1 inh -0.5, Mcl1 Noxa PPI 4.7, Bim-Mcl-1 0.0, Mcl1-Bid inh 0.0, 14-3-3 Bad PPI -4.7 and eIF4E 4G PPI 1.9.
O=C(Nc1ccc(-c2nc3ccc(NC(=O)c4cccs4)cc3[nH]2)cc1)c1cccs1 was read as NCF1 inh -15.4, Mcl1 Noxa PPI 64.9*, Bim-Mcl-1 -11.0, Mcl1-Bid inh 84.0*, 14-3-3 Bad PPI 81.8*[fluorescence artefact?] and eIF4E 4G PPI -41.2.
For Cc1ccc(C)c2nc3sc(C(=O)N4CCOCC4)c(N)c3cc12 the results were NCF1 inh -11.3, Mcl1 Noxa PPI 60.4*, Bim-Mcl-1 0.0, Mcl1-Bid inh -55.3, 14-3-3 Bad PPI 8.2 and eIF4E 4G PPI 1.9.
Screening COc1cc(/C=N/NC(=O)C(Cc2c[nH]c3ccccc23)NC(=O)OCC(C)C)cc([N+](=O)[O-])c1OCc1ccccc1 (centres undefined) returned NCF1 inh 1.6, Mcl1 Noxa PPI -4.4, Bim-Mcl-1 2.0, Mcl1-Bid inh -17.1, 14-3-3 Bad PPI -11.0 and eIF4E 4G PPI 5.3.
`Brc1ccc(OCCCN2CCOCC2)cc1` gave NCF1 inh -8.8, Mcl1 Noxa PPI 8.0, Bim-Mcl-1 1.0, Mcl1-Bid inh 64.5*, 14-3-3 Bad PPI 67.5 and eIF4E 4G PPI -2.8.
CCCn1c(=O)[nH]c(=O)c2c1nc(-c1ccc(OC)c(Br)c1)n2CCOC was read as NCF1 inh -15.6, Mcl1 Noxa PPI -3.2, Bim-Mcl-1 -3.0, Mcl1-Bid inh -27.3, 14-3-3 Bad PPI -6.2 and eIF4E 4G PPI 1.7.
N=c1sccn1CC(=O)Nc1cccc(S(=O)(=O)N2CCCCCC2)c1 was read as NCF1 inh -6.3, Mcl1 Noxa PPI 3.4, Bim-Mcl-1 0.0, Mcl1-Bid inh -24.3, 14-3-3 Bad PPI -4.0 and eIF4E 4G PPI -3.5.
Screening O=C(NNc1c2ccccc2nc2ccccc12)c1ccc(O)cc1 returned NCF1 inh -13.1, Mcl1 Noxa PPI 50.5*, Bim-Mcl-1 -4.0, Mcl1-Bid inh -65.4, 14-3-3 Bad PPI -10.0 and eIF4E 4G PPI -3.3.
`CCN1C(=O)[C@H]2[C@H]3[C@H](O)[C@H](O)C/C(=N\OC[C@@H](C)[C@H](OCc4ccccc4)C(C)C)[C@@H]3CC[C@H]2C1=O` gave NCF1 inh -2.6, Mcl1 Noxa PPI 17.4, Bim-Mcl-1 -2.0, Mcl1-Bid inh 4.8, 14-3-3 Bad PPI 0.8 and eIF4E 4G PPI 1.0.
Cc1ccc2c(c1)C1CN(C)CCC1N2Sc1ccccc1[N+](=O)[O-] (centres undefined) was read as NCF1 inh 2.9, Mcl1 Noxa PPI 14.4, Mcl1-Bid inh 0.3, 14-3-3 Bad PPI -3.0 and eIF4E 4G PPI -6.8.
For COc1ccc(/C=N/NC(=O)c2cc(O)c(O)c(O)c2)cc1Cn1cc([N+](=O)[O-])cn1 the results were NCF1 inh -7.5, Mcl1 Noxa PPI 92.5*, Bim-Mcl-1 10.0, Mcl1-Bid inh -100.9, 14-3-3 Bad PPI 28.1 and eIF4E 4G PPI 10.7.
Screening COc1cc2c(cc1OC)C1C(C(=O)Nc3ccccc3N3CCN(C)CC3)c3ccccc3C(=O)N1CC2 (centres undefined) returned NCF1 inh -1.2, Mcl1 Noxa PPI 10.8, Bim-Mcl-1 0.0, Mcl1-Bid inh -23.5, 14-3-3 Bad PPI 2.7 and eIF4E 4G PPI 1.8.
Screening CSc1ccccc1NC(=O)CNCCCN1CCOCC1 returned NCF1 inh 1.6, Mcl1 Noxa PPI 39.1, Mcl1-Bid inh 89.1*, 14-3-3 Bad PPI 38.4 and eIF4E 4G PPI -1.1.
